From PubChem BioAssay
TSG101-PTAP inh – blocks PTAP/TSG101 interaction to inhibit HIV-1 budding | Fluorescence polarization, FITC-PTAP peptide / Tsg101 binding | Potency, µM (titrated, usually from 115 µM), for the others: at the highest dose activity change, negative = inhibition, most hits filed as inhibitors | 340,000 tested, under 10 active; active = well fitted inhibition curve with a large enough effect in the main read-out, with a control signal flat, not every such curve was filed as active; inconclusive = small, poorly fitted or top-dose-only effect, or effect the other way, or a change in a side signal; inactive = no such curve, though single readings can be large or run the other way; also: potency is read from the fitted curve at half-maximal effect; % of control where 0% means no effect
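Compounds were pin-transferred onto Tsg101 binding domain (10 uM final) in HEPES pH 7.5 buffer, then FITC-PTAP peptide was added at 50 nM final. After 20 min at RT, polarization reported peptide displacement across a qHTS concentration series.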
DRD3 antagonist – antagonists of human D3 dopamine receptor; P35462; D3R cells, DiscoveRx beta-arrestin luminescence, antagonist mode; stronger effect = lower value; max response, negative = inhibition, %; 360,000 compounds, 2.5% hits; in the data active = max response below about -50%; inconclusive = no clear call, values can overlap the other calls; also: % is scaled to controls: 0 for no effect and ±100 for the full control effect
Target sequence (P35462 whole entry, looked up): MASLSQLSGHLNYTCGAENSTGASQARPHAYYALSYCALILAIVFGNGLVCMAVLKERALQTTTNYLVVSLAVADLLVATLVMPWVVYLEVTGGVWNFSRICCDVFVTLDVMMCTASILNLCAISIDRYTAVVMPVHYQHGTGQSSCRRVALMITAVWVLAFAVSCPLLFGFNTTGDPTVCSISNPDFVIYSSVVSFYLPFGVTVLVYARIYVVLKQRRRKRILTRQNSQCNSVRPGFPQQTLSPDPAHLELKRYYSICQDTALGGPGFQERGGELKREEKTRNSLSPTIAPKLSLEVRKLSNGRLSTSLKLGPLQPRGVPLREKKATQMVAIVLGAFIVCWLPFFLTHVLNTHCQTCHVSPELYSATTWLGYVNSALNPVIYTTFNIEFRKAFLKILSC
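Cells plated overnight at 1500 cells/well, then exposed to library compounds with dopamine controls for 90 minutes at 37 degrees C. DiscoveRx reagent added for 30–60 minutes at room temperature; luminescence read, quantitative HTS format.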
DRD3 agonist – activates the human D3 dopamine receptor; D3R DiscoveRx beta-arrestin cells, luminescence, 90 min; 410,000 compounds, 0.58% hits; P35462; max activation, %; AID 652048; in the data active = max activation above about 30%; also: 0% is about no effect
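Agonist-mode cell screen: cells plated at 1500/well and incubated overnight at 37 °C, then exposed to library compounds for 90 min at 37 °C. Detection reagent was added for 30–60 min at room temperature, and luminescence was read.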
Rango release inh – inhibitors of RanGTP-induced Rango-importin beta complex dissociation; O95149+P62826; Biochemical FRET Rango-importin beta, RanGTP-induced dissociation; Potency, µM (top dose mostly 46.1 µM), for inactives: top-dose activity change, negative = inhibition; 340,000 compounds, 0.071% hits; AID 540253; also: potency is read from the fitted curve at half-maximal effect; % of control where 0% means no effect; nearly all actives have a fitted effect of over 45% in size
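Rango/importin beta premix (0.1/0.25 uM final), PBS + 1 mM DTT + 0.02% Tween-20 + 0.1% BSA; cpd 5 min RT; FRET pre-read; + RanGTP-RCC1 (0.6 uM Ran, 2 mM GTP, 0.2 uM RCC1); 45 min RT; FRET post-read, ex 430, em 486/530 nm.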
Mm-Cpn inhibitor – blocks the Methanococcus maripaludis chaperonin Mm-Cpn; 330,000 compounds, 0.031% hits; Potency, µM (highest dose often 76.9 µM), without a hit: at the highest dose activity, negative = inhibition, most hits filed as inhibitors; purified Mm-Cpn ATPase, ADP Transcreener TR-FRET; AID 504842; active = well fitted inhibition curve with a large enough effect; inconclusive = small, poorly fitted or top-dose-only effect; also: potency is read from the fitted curve at half-maximal effect; % is scaled to controls: 0 for no effect and ±100 for the full control effect; nearly all actives have a fitted effect of over 80% in size
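Eu-cryptate anti-ADP/ADP-d2 competition gives a ratio inversely related to ADP. Enzyme at 25 nM was pre-exposed to compound for 10 min, then given 10 uM ATP for 30 min, 37°C throughout.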
Rango complex inh – inhibitors of Rango-importin beta complex formation | Q14974 | Rango CFP/YFP FRET sensor + importin beta, 45 min | Potency, µM (titrated, usually from 92.2 µM), for the others: top-dose inhibition of complex formation | 340,000 compounds, 0.031% hits | AID 540263;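 also: potency is read from the fitted curve at half-maximal effect; 0% = DMSO wells and 100% = buffer wells lacking importin beta; nearly all actives have a fitted effect of over 15% in size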
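FRET biosensor Rango (snurportin 1 IBB between N-terminal EYFP and C-terminal Cerulean), 50 nM in PBS/1 mM DTT/0.02% Tween-20/0.1% BSA, preincubated 5 min RT with compound; 0.125 microM importin beta added, 45 min RT, CFP/YFP FRET ratio read.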
* marks the source's active call; other numbers are inactive results; u = inconclusive; x = not tested or not shown; [ ] = remark or other dose. Hits are enriched below; roughly 2.9% of the tested compounds scored in any of these assays. Unless noted, calls follow the shape of the full dose curve.

SMILES | TSG101-PTAP inh | DRD3 antagonist | DRD3 agonist | Rango release inh | Mm-Cpn inhibitor | Rango complex inh
CCC(c1nnnn1-c1ccc2c(c1)OCCO2)N1CCN(C/C=C/c2ccccc2)CC1 (stereo not given) | x | -16 | 66* | x | x | x
COc1ccc(OC)c(NC(=O)Nc2cccc3ccccc23)c1 | x | -57* | -16 | 0% | 1% | 4%
O=C(Nc1cc(Cl)cc(Cl)c1)c1cc(S(=O)(=O)N2CCc3ccccc3C2)ccc1F | x | x | -2 | x | x | x
COc1ccc(-c2nc(CN3CCN(c4ccccc4OC)CC3)c(C)o2)cc1 | -3% | -71* | -35 | -7% | 1% | 2%
COCCCNC(=S)N/N=C/c1ccc(O)cc1O | -2% | -5 | 32* | -7% | 2% | 3%
COc1ccccc1CNC(=O)CN(C)S(=O)(=O)c1ccc(F)cc1 | -2% | 3 | -10 | 7% | 0% | 1%
O=[N+]([O-])c1ccc(N=Nc2ccc(O)c3ccccc23)cc1 | -7% | -71* | -14 | -20% | x | 0%
Cc1ccc2nc(SCC(=O)N3c4ccccc4CC3C)c(C)cc2c1 (stereo not given) | 0% | 22 | -6 | -7% | -1% | 1%
O=c1c2cc([N+](=O)[O-])ccc2sn1-c1ccccc1 | x | -94* | -19 | x | x | x
CC(C)CNC(=S)NC1CC2CCCC(C1)N2Cc1cccs1 (stereo not given) | -2% | -76* | -29 | -10% | 0% | -1%
COc1ccc(OCCN2CCN(C(=O)c3ccc(OC)c(OC)c3)CC2)cc1 | -8% | 9 | 112* | 12% | 0% | u
O=C(O)CN(CC(=O)O)CC(=O)O | -5% | -73* | -46 | 1% | x | -3%
COc1cccc(NC(=O)C(Sc2nnc(Nc3ccccc3C)s2)c2ccccc2)c1 (stereo not given) | 1% | -54* | -11 | 8% | -1% | 0%
C[C@@H]1CN([C@H](C)CO)C(=O)Cc2cc(NS(=O)(=O)c3ccc(Cl)cc3)ccc2O[C@H]1CN(C)Cc1ccc(C(F)(F)F)cc1 | -12% | 17 | 37* | -20% | -1% | -3%
CC(=O)Nc1ccc(C(=O)Nc2nc(-c3cccnc3)cs2)cc1 | -2% | 10 | -7 | 12% | -2% | 2%
O=C(NN=Cc1ccc(O)cc1)C(=O)NN=Cc1ccc(O)cc1 | -7% | 3 | 13 | 0% | x | 3%
Cc1nc(NC(=O)c2ccco2)sc1-c1csc(Nc2ccc(Cl)cc2)n1 | -1% | 57 | 52* | -18% | -26% | u
COCCN(C(=O)COC(=O)C1CCC(C(C)(C)C)CC1)c1c(N)n(Cc2ccccc2)c(=O)[nH]c1=O (stereo not given) | 0% | 8 | 3 | -11% | 0% | -1%
CCc1ccc2c(c1)C1(NN=C(c3ccc(C)cc3)S1)C(=O)N2 (stereo not given) | 2% | -94* | -2 | u | 0% | u
CCN(CC)CCNC(=O)c1sc2nc(C)cc(C)c2c1-n1cccc1 | x | x | 4 | x | x | x
O=C(CN1CCN(c2ccccc2O)CC1)NC(=O)NC1CCCC1 | -1% | -10 | -3 | -10% | -5% | 0%
c1ccc2sc(SCSc3nc4ccccc4s3)nc2c1 | -4% | -5 | 5 | 19% | -1% | 0%
COc1cccc(Nc2nnc(-c3cc4ccc(O)cc4oc3=O)s2)c1 | x | x | 8 | x | x | x
COCCn1c(C)cc(O)c(C(c2ccccc2)N2CCN(c3ccccc3F)CC2)c1=O (stereo not given) | x | x | -21 | x | x | x
NC(=O)NC(CC(=O)NCCCc1ccccc1)c1ccc(Cl)cc1 (stereo not given) | -7% | -55* | -24 | 24% | 1% | 4%
SMILES | TSG101-PTAP inh | DRD3 antagonist | DRD3 agonist | Rango release inh | Mm-Cpn inhibitor | Rango complex inh
C[C@H](CO)N1C[C@H](C)[C@@H](CN(C)Cc2ccc(Oc3ccccc3)cc2)Oc2c(NC(=O)C3CC3)cccc2C1=O | -1% | 42 | 35* | 11% | -1% | -1%
Cn1c(Cn2nnc3ccccc32)nnc1SCC(=O)N1c2ccccc2Sc2ccccc21 | -14% | -55* | -22 | -7% | 2% | -5%
CC(C)N1CCN(CC2COc3ccccc3O2)CC1 (stereo not given) | 1% | -50* | 3 | 8% | 0% | 0%
COc1ccc(-c2ccc(-c3noc(-c4ccccc4)n3)c(OC)n2)cc1 | 3% | 45 | 17 | 2.1µM* | -3% | u
Cc1cc(O)c2c(O)c3c(O)cccc3cc2c1 | x | x | 10 | x | x | x
CCCCN(Cc1ccccc1)C(=O)c1oc(=O)c2ccccc2c1-c1ccc(C)cc1 | x | x | 3 | x | x | x
Oc1ccccc1C1Nc2cccc3cccc(c23)N1 | -3% | -7 | 2 | 38% | 0% | u
CCC1=C2CC[C@H]3C(=O)N(C)C(=O)[C@H]3[C@H]2[C@@]2(Cc3ccccc3)C(=NCCOC)OC(=O)N2C1=O | -1% | 4 | 38* | -8% | 2% | 5%
COc1ccccc1/C=C/CN1CCCC(CO)(CCc2ccccc2)C1 (stereo not given) | 1% | -96* | -23 | -5% | -3% | 0%
O=C(NCC(c1ccco1)N1CCN(c2ccccc2)CC1)C(=O)NC1CCCCC1 (stereo not given) | 3% | 3 | 37* | -4% | u | 1%
S=C(Nc1ccccc1)Nc1ccccn1 | x | 2 | 3 | x | x | x
COc1ccc(N=C2SCC(c3ccc([N+](=O)[O-])cc3)=NN2CCO)cc1 | -1% | 1 | -8 | 8% | 1% | 1%
COc1cc(OC)c(NC(=O)C2CCN(C(=O)c3sc4nc[nH]c(=O)c4c3C)CC2)cc1Cl | x | x | 8 | x | x | x
COc1cc(C=C2CCC/C(=C\c3ccc(O)c(OC)c3)C2=O)ccc1O | x | x | 5 | x | x | x
CO[C@H]1C[C@H](O[C@H]2[C@H](C)[C@@H](O[C@@H]3O[C@H](C)C[C@H](N(C)C)[C@H]3OC(C)=O)[C@@H](C)C[C@]3(CO3)C(=O)[C@H](C)[C@@H](OC(C)=O)[C@@H](C)[C@@H](C)OC(=O)[C@@H]2C)O[C@@H](C)[C@@H]1OC(C)=O | x | x | 6 | x | x | x
N#Cc1ccccc1OCC(=O)NNC(=O)CNC(=O)c1cccc(Br)c1 | 1% | -10 | 2 | 13% | 2% | 2%
Cc1ccc2[nH]c3c(c2c1)CNCC3 | -4% | -58* | -22 | 0% | -1% | 10%
Cc1cc(N2CCCC2)nc2ccc(NC(=S)NCCCN3CCC(C)CC3)cc12 | -2% | -66* | -23 | 15µM* | 0% | 3%
COc1ccc(C(=O)NNC(=O)c2cc3cc([N+](=O)[O-])ccc3oc2=O)cc1OC | -5% | -53* | -23 | 26% | 1% | -5%
O=C1CC(=C(c2ccccc2)c2ccccc2)C(=O)N1CCCCN1CCN(c2cccc(Cl)c2)CC1 | 0% | -52* | 23 | 4% | 0% | 1%
